B1: PhoQ; a variant is named by its letters at X, in order, P23837 (parent)
chain: MKKLLRLFFPLSLRVRFLLATAAVVLVLSLAYGMVALIGYSVSFDKTTFRLLRGESNLFYTLAKWENNKLHVELPENIDKQSPTMTLIYDENGQLLWAQRDVPWLMKMIQPDWLKSNGFHEIEADVNDTSLLLSGDHSIQQQLQEVREDDDDAEMTHSVAVNVYPATSRMPKLTIVVVDTIPVELKSSYMVWSWFIYVLSANLLLVIPLLWVAAWWSLRPIEALAKEVRELEEHNRELLNPATTRELTSLVRNLNRLLKSERERYDKYRTTLTDLTHSLKTPLXXLQXXLRSLRSEKMSVSDAEPVMLEQISRISQQIGYYLHRASMRGGTLLSRELHPVAPLLDNLTSALNKVYQRKGVNISLDISPEISFVGEQNDFVEVMGNVLDNACKYCLEFVEISARQTDEHLYIVVEDDGPGIPLSKREVIFDRGQRVDTLRPGQGVGLAVAREITEQYEGKIVAGESMLGGARMEVIFGRQHSAPKDE

The full ranking holds about 140,000 sequences; the median of “enrichment ratio after two sorts for PhoP signalling” is about 0, and the highest 2% start at about 11. The list comes from a sample in which the highest values are over-represented; it also holds similar and randomly drawn sequences.

The variants in this test derive from B1. In words: enrichment ratio after two sorts for PhoP signalling (ratio (wild type AVST 3.29)); higher = more functional. Particulars: with PhoP (E. coli).
As to WHPD, the enrichment ratio is no more than 0.25.

Take CLCS: the enrichment ratio is no more than 0.25.

In the case of RQQL, the enrichment ratio was no more than 0.25.

Turning to HTYY, the enrichment ratio is no more than 0.25.

As for QIYY, the enrichment ratio was no more than 0.25.

For the variant QEYY, the enrichment ratio came out at 17.4.

In the case of MTYY, the enrichment ratio was 0.96.

For the variant MKYY, the enrichment ratio was no more than 0.25.

In the case of RGYY, the enrichment ratio is no more than 0.25.

On to MEYI, for which the enrichment ratio was found to be 11.

As for MEAY, the enrichment ratio was determined as 13.

For NGYY, the enrichment ratio was no more than 0.25.

Turning to MKAY, the enrichment ratio is no more than 0.25.

Consider TGYY, for which the enrichment ratio came to 22.5.

In the case of STYY, the enrichment ratio was no more than 0.25.

Consider MEYY, for which the enrichment ratio is 18.8.

On to NFDN, for which the enrichment ratio is no more than 0.25.

Turning to RTPI, the enrichment ratio is no more than 0.25.

Consider RQSW, for which the enrichment ratio was no more than 0.25.

For IMCF, the enrichment ratio is no more than 0.25.

On to EDGY, for which the enrichment ratio is no more than 0.25.

For the variant SVAV, the enrichment ratio was found to be 7.92.

For SVHQ, the enrichment ratio is no more than 0.25.

For the variant SVSF, the enrichment ratio amounted to 12.6.

As for SVHF, the enrichment ratio was no more than 0.25.

With SVSQ, the enrichment ratio was 13.4.

Consider SVTR, for which the enrichment ratio was 8.52.

As to SVGR, the enrichment ratio was found to be 1.46.

With SVAE, the enrichment ratio is 13.4.

Take KFAE: the enrichment ratio is no more than 0.25.

As to SVHP, the enrichment ratio is no more than 0.25.

In the case of SVSR, the enrichment ratio amounted to 6.38.

In the case of SVMR, the enrichment ratio was 12.6.

As to WQKA, the enrichment ratio was no more than 0.25.

For ARFL, the enrichment ratio is no more than 0.25.

Regarding KVIR, the enrichment ratio was no more than 0.25.

As to ADCI, the enrichment ratio was no more than 0.25.

For the variant PPMF, the enrichment ratio was no more than 0.25.

Regarding RIFK, the enrichment ratio is 1.58.

For NEIH, the enrichment ratio is no more than 0.25.

Regarding TNDC, the enrichment ratio is no more than 0.25.

Consider MKCG, for which the enrichment ratio is no more than 0.25.

For the variant SVTM, the enrichment ratio turned out to be 14.7.

As to SVHG, the enrichment ratio was no more than 0.25.

Take SVPA: the enrichment ratio is no more than 0.25.

SVVA: the enrichment ratio came to 1.32.

Consider SVLY, for which the enrichment ratio came out at 0.677.

On to SVWM, for which the enrichment ratio is no more than 0.25.

In the case of SVPM, the enrichment ratio stood at 7.47.

Turning to SVTS, the enrichment ratio is 7.51.

As for SVVG, the enrichment ratio is 6.29.

Consider SVTG, for which the enrichment ratio was determined as 13.5.

As for SVTI, the enrichment ratio came out at 12.

As for SVTK, the enrichment ratio was determined as 11.9.

Consider GRAK, for which the enrichment ratio is no more than 0.25.

Take PILY: the enrichment ratio is no more than 0.25.

On to EHER, for which the enrichment ratio was no more than 0.25.

With QSNR, the enrichment ratio is no more than 0.25.

On to PYGV, for which the enrichment ratio was no more than 0.25.

With SGYP, the enrichment ratio is no more than 0.25.

For IIGH, the enrichment ratio was no more than 0.25.

Turning to RDSD, the enrichment ratio is no more than 0.25.

For SVTC, the enrichment ratio was 3.84.

Consider SVMH, for which the enrichment ratio stood at 22.9.

As to SVSG, the enrichment ratio turned out to be 13.4.

Regarding SVMG, the enrichment ratio amounted to 5.71.

As for SVWR, the enrichment ratio is no more than 0.25.

On to NVAH, for which the enrichment ratio is no more than 0.25.

Consider KFAH, for which the enrichment ratio was no more than 0.25.

Consider SDSG, for which the enrichment ratio was 0.62.

As to SVAH, the enrichment ratio is 12.7.

As to SVCC, the enrichment ratio came out at 16.1.

KFSG: the enrichment ratio was no more than 0.25.

Regarding NVCC, the enrichment ratio is no more than 0.25.

RVAP: the enrichment ratio was no more than 0.25.

On to WQNE, for which the enrichment ratio is no more than 0.25.

For the variant LLNR, the enrichment ratio was no more than 0.25.

As for TAVV, the enrichment ratio was 1.05.

ARNK: the enrichment ratio is no more than 0.25.

As for QMLS, the enrichment ratio was no more than 0.25.

In the case of SVWI, the enrichment ratio was no more than 0.25.

Consider SVTH, for which the enrichment ratio is 11.9.

On to SVPI, for which the enrichment ratio was 5.93.

For the variant SVCG, the enrichment ratio is 13.3.

Regarding SVCS, the enrichment ratio amounted to 8.61.

Consider SVCI, for which the enrichment ratio came out at 10.4.

As for SVNH, the enrichment ratio amounted to 3.33.

With SVNG, the enrichment ratio stood at 12.5.

Take SVSK: the enrichment ratio was found to be 12.7.

PVNG: the enrichment ratio is no more than 0.25.

In the case of SVSH, the enrichment ratio was 10.5.

As for LCNG, the enrichment ratio is no more than 0.25.

With KLIS, the enrichment ratio is no more than 0.25.

NRHS: the enrichment ratio is no more than 0.25.

With GGDF, the enrichment ratio is no more than 0.25.

As for FHQD, the enrichment ratio is no more than 0.25.

Regarding IWVM, the enrichment ratio is no more than 0.25.

Regarding HEVP, the enrichment ratio is no more than 0.25.

Consider SVMS, for which the enrichment ratio turned out to be 8.47.

Regarding SVCH, the enrichment ratio is 12.5.

Turning to KFCH, the enrichment ratio is no more than 0.25.

SRSF: the enrichment ratio was no more than 0.25.

As for SQSF, the enrichment ratio is 7.01.

As to SLSF, the enrichment ratio turned out to be 11.7.

With SVMV, the enrichment ratio came to 9.33.

On to SVCF, for which the enrichment ratio turned out to be 4.45.

Consider SVMQ, for which the enrichment ratio came to 15.2.

As to MQII, the enrichment ratio is no more than 0.25.

As for RDEG, the enrichment ratio is no more than 0.25.

Consider FSHY, for which the enrichment ratio is no more than 0.25.

Turning to TALR, the enrichment ratio was 3.62.

As to HPIF, the enrichment ratio is no more than 0.25.

For the variant TEVH, the enrichment ratio amounted to 16.3.

With QEVH, the enrichment ratio is no more than 0.25.

For KSVH, the enrichment ratio was no more than 0.25.

MEVH: the enrichment ratio came to 1.05.

For AIVH, the enrichment ratio came out at 15.

In the case of WIVH, the enrichment ratio was no more than 0.25.

Regarding AHVH, the enrichment ratio was no more than 0.25.

KSCS: the enrichment ratio was no more than 0.25.

For the variant TSVH, the enrichment ratio is 11.7.

For TSCS, the enrichment ratio stood at 14.7.

As for TSCK, the enrichment ratio was 3.25.

For LCVH, the enrichment ratio was no more than 0.25.

On to VGWK, for which the enrichment ratio was no more than 0.25.

As for ATFQ, the enrichment ratio stood at 2.02.

For FKND, the enrichment ratio is no more than 0.25.

Turning to AFSM, the enrichment ratio stood at 0.932.

On to RMFW, for which the enrichment ratio was no more than 0.25.

Turning to TSCE, the enrichment ratio amounted to 8.23.

Turning to YSCI, the enrichment ratio stood at 2.62.

YSCV: the enrichment ratio turned out to be 15.6.

In the case of TSCV, the enrichment ratio was 17.3.

For FSCV, the enrichment ratio was 9.84.

Turning to TSCI, the enrichment ratio was 14.8.

Regarding YRCV, the enrichment ratio was no more than 0.25.

On to SSVH, for which the enrichment ratio stood at 14.4.

On to STVH, for which the enrichment ratio worked out at 8.82.

In the case of KSCI, the enrichment ratio was no more than 0.25.

For the variant KYVH, the enrichment ratio is no more than 0.25.

On to KSCV, for which the enrichment ratio was no more than 0.25.

For TRVP, the enrichment ratio was no more than 0.25.

Turning to GWST, the enrichment ratio was no more than 0.25.

Take PYLQ: the enrichment ratio was no more than 0.25.

Consider FLFH, for which the enrichment ratio is no more than 0.25.

In the case of RFWY, the enrichment ratio is no more than 0.25.

Turning to LSFF, the enrichment ratio came to 0.737.

MSSN: the enrichment ratio is no more than 0.25.

In the case of RYDM, the enrichment ratio is no more than 0.25.

Turning to PWRP, the enrichment ratio is no more than 0.25.

As to AMPS, the enrichment ratio is no more than 0.25.

On to KSCA, for which the enrichment ratio is no more than 0.25.

Consider SLVH, for which the enrichment ratio is 2.06.

For KSCQ, the enrichment ratio is no more than 0.25.

As for TSCT, the enrichment ratio turned out to be 18.9.

KSCT: the enrichment ratio was no more than 0.25.

For the variant TSCA, the enrichment ratio was 15.2.

Take TSCQ: the enrichment ratio came to 21.3.

Take FSCT: the enrichment ratio was no more than 0.25.

Take NSCQ: the enrichment ratio is no more than 0.25.

For NSCA, the enrichment ratio is no more than 0.25.

In the case of SRVH, the enrichment ratio was no more than 0.25.

On to SEVH, for which the enrichment ratio turned out to be 17.3.

AGPW: the enrichment ratio is no more than 0.25.

As to MEVW, the enrichment ratio was no more than 0.25.

Turning to DAWH, the enrichment ratio was no more than 0.25.

Turning to VVRK, the enrichment ratio is no more than 0.25.

As to EQCP, the enrichment ratio is no more than 0.25.

As for QPNQ, the enrichment ratio is no more than 0.25.

On to MFMV, for which the enrichment ratio was no more than 0.25.

For FTNT, the enrichment ratio was no more than 0.25.

As for TGEC, the enrichment ratio was 1.95.

As to SFRM, the enrichment ratio is no more than 0.25.

FVEG: the enrichment ratio is no more than 0.25.

Turning to FWMV, the enrichment ratio is no more than 0.25.

In the case of MDAY, the enrichment ratio is no more than 0.25.

As to NVLK, the enrichment ratio is no more than 0.25.

Consider MKAT, for which the enrichment ratio was no more than 0.25.

MCNL: the enrichment ratio was no more than 0.25.

With MMWN, the enrichment ratio is no more than 0.25.

With MAQN, the enrichment ratio was no more than 0.25.

Turning to MCAN, the enrichment ratio worked out at 22.5.

For FDAN, the enrichment ratio is no more than 0.25.

Turning to MAAN, the enrichment ratio was 14.7.

On to MCVN, for which the enrichment ratio is no more than 0.25.

MCWN: the enrichment ratio was found to be 16.1.

Take MCDN: the enrichment ratio is no more than 0.25.

Turning to MEAT, the enrichment ratio was 17.9.

Consider MCAT, for which the enrichment ratio worked out at 4.13.

Turning to DHKR, the enrichment ratio was no more than 0.25.

As to LPWC, the enrichment ratio is no more than 0.25.

Take DVVV: the enrichment ratio is no more than 0.25.

Consider VKNA, for which the enrichment ratio is no more than 0.25.

For the variant RHPV, the enrichment ratio was no more than 0.25.

Regarding YEDC, the enrichment ratio is no more than 0.25.

For the origin of these results see a collection of fitness landscapes (doi:10.1126/science.1257360).
